TEAD-YAP inh = TEAD-YAP interaction inhibition. hit rate 1.4% among 640,000. HEK-TIYL cells, TEAD-Gal4/YAP UAS-luciferase luminescence. inhibition, % at 9.12 µM; in the data active = inhibition above about 32%
MITF inh = inhibitors of human MITF. O75030. AlphaScreen MITF homodimerization, bead proximity signal. inhibition, % at 2.6 µM. hit rate 0.91% among 650,000. AID 1259374; in the data active = inhibition above about 50%
GPR151 ag = activators of human GPR151; Q8TDV0; PathHunter beta-arrestin GPR151 cells, luminescence; activation, % at 11.2 µM; hit rate 1% among 650,000; in the data active = activation above about 4.9%
FBW7 activator = human FBW7 E3 ligase activation, primary screen; Q969H0; hit rate 0.13% among 650,000; AlphaScreen FBW7–phospho-cyclin E peptide binding, activator screen; AID 1259310; normalized activity (activation), % at 26.1 µM; in the data active = normalized activity above about 1.9%;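 also: purified mutant Fbw7 with reduced substrate affinity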
Large screens that a line does not name were inactive. A selection: hits, their analogues and other compounds. The true share with any hit is near 3.5%.

CC1=C(C#N)C(c2cc(Cl)ccc2OC(F)F)C(C#N)=C(C)N1	TEAD-YAP inh 44
CC/C(Cc1ccccc1)=N/NC(=O)c1ccc(O)cc1O	none
COc1cccc2sc(N(C)c3ccccc3)nc12	TEAD-YAP inh 46.8
O=c1[nH]c(=O)n(-c2ccccc2Cl)c(O)c1/C=C1\C=CC=N1	TEAD-YAP inh 61
COc1ccc(S(=O)(=O)Nc2ccc(OC)cc2OC)cc1	TEAD-YAP inh 61
COC(=O)c1ccc(/C=N/NC(=O)Cc2cc(=O)[nH][nH]2)cc1	none
Oc1ccc(N=Cc2sc3ccccc3c2O)cc1	none
CCC1CCCCN1C(=O)c1cc(COc2ccc3ncccc3c2)on1 (stereo unspecified)	TEAD-YAP inh 49.4
COc1ccc(CCNc2cc(-c3cccc(N)c3)nc(N)n2)cc1	TEAD-YAP inh 35.2
Cc1cnc(Nc2cccc(N(C)C)c2)nc1NCCN(C(C)C)C(C)C	none
CCOC(=O)C1=CN(Cc2ccc(Cl)cc2)C=C(C(=O)OCC)C1c1cc(OC)ccc1OC	none
Fc1ccc(Nc2nc(NCc3ccco3)c3ccccc3n2)cc1	TEAD-YAP inh 36
Fc1ccc(-c2cnn3c(NCCc4cccnc4)ccnc23)cc1Cl	none
Cc1ccc(S(=O)(=O)Nc2nc3ccccc3nc2Nc2cccc(N(C)C)c2)cc1	TEAD-YAP inh 35
COc1ccc(/C=C2\C=C(c3ccccc3)N(c3cc(C)ccc3C)C2=O)cc1	TEAD-YAP inh 41.8
O=C1CN(S(=O)(=O)c2ccc3[nH]c4c(c3c2)CCCC4)c2ccccc2N1	TEAD-YAP inh 62
Cc1cc(-c2cnc(N3CCCC3)nc2C2CCCN(C(=O)c3ccco3)C2)on1 (stereo unspecified)	TEAD-YAP inh 51
Cc1cc(C(=O)NCCc2ccc(S(N)(=O)=O)cc2)cs1	none
CCC(=O)NC(c1ccc(C(C)C)cc1)c1cc([N+](=O)[O-])c2cccnc2c1O (stereo unspecified)	none
COc1cc(CCC(=O)Nc2nnc(C)s2)cc(OC)c1OC	TEAD-YAP inh 55
O=C(O)/C=C\C(=O)Nc1ccc(Nc2ccccc2)cc1	none
CCN(CC)c1nc(Nc2ccc(-n3ccnc3)cc2)nc(Nc2cc(OC)c(OC)c(OC)c2)n1	TEAD-YAP inh 74.7
CC(=O)Nc1ccc(Nc2nc(-c3cccc(N)c3)nc3c2ncn3-c2ccsc2)cc1	TEAD-YAP inh 42.8
CNc1c(C)ccc2c1C(=O)c1ccccc1C2=O	MITF inh 84
O=c1[nH]c(N2CCCCC2)nc2c1CCN(Cc1coc3ccccc3c1=O)C2	none
CCOc1ccc(NC(=O)CSc2nc3[nH]ncc3c(=O)n2-c2cccc(C(F)(F)F)c2)cc1	none
COc1ccc(S(=O)(=O)Nc2cccnc2)cc1C	none
Cc1ccc(C)c(C2=Nn3c(nnc3-c3cccc(S(=O)(=O)N(C)C)c3)SC2)c1	none
Cn1c(SCc2nc(-c3cccs3)no2)nnc1-c1ccco1	none
Cc1ccc(C(=O)Cn2c(C(=O)O)cc3ccccc32)cc1	none
O=C(Nc1cccc(NC(=O)c2cc(I)ccc2Cl)c1)c1ccccc1	none
COc1cc(NS(=O)(=O)c2ccc(OC)c(C)c2C)c(OC)cc1Cl	TEAD-YAP inh 54
NS(=O)(=O)c1ccc(NC(=O)c2cccc(Br)c2)cc1	none
O=C(CCCNc1ccccc1)N/N=C/c1ccco1	none
Cc1ccc2nc(C)c(C(=O)NN=C3CCCCCC3)n2c1	TEAD-YAP inh 57.6
Cc1ccc(S(=O)(=O)Nc2cccc(C(=O)NCc3cccnc3)c2)cc1	TEAD-YAP inh 58
CCOc1cc(/C=C2\C(=O)ON=C2C)cc(Br)c1OCC	none
COc1ccc2sc(Nc3nc(-c4ccccn4)cs3)nc2c1	TEAD-YAP inh 37
CCOc1cc(C#N)c(NC(=O)c2cccs2)cc1OCC	TEAD-YAP inh 48
COC(=O)CSc1nnc(-c2cccnc2)n1C	FBW7 activator 1.9
COc1ccc(Cl)cc1NC(=S)NN1CCN(C)CC1	none
CCOc1ccc(N(CC(=O)Nc2ccc(NC(C)=O)cc2)S(C)(=O)=O)cc1	none
COc1cc(-c2cc(=O)c3cc(O)ccc3o2)cc(OC)c1OC	none
CCc1c(C(=O)c2ccc(C)cc2)n2c(C)csc2[n+]1-c1ccccc1	TEAD-YAP inh 40
c1ccc(-c2csc(Nc3nc4cc5c(cc4s3)OCO5)n2)nc1	TEAD-YAP inh 90.4, MITF inh 62.2
CCOC(=O)Cn1cc(C(=O)OC)c2ccccc21	FBW7 activator 2.3
CC(=O)Nc1ccc([N+](=O)[O-])cc1-c1nc2cc(C)c(C)cc2[nH]c1=O	none
CC1CC(C)CN(S(=O)(=O)c2ccc(F)cc2)C1 (stereo unspecified)	none
Cc1cc(C)c(S(=O)(=O)N2CC(=O)Nc3ccccc32)c(C)c1	TEAD-YAP inh 55
Cn1c(=O)[nH]c(=O)c2c1ncn2CC(=O)NN	FBW7 activator 2.4
COc1cc([C@@H]2c3cc4c(cc3[C@H](O)C3COC(=O)[C@@H]32)OCO4)cc(OC)c1OC (stereo partly specified)	TEAD-YAP inh 55
